Test results published in PubChem BioAssay AID1851 (National Center for Advancing Translational Sciences (NCATS), 2009).
Screen size: about 16,000 compounds; about 4,000 (25%) were called active. Another 26% or so got no clear call; they are omitted. The call rests on the fitted dose curve; in most records, active means well fitted curve in the direction sought with a large enough effect; inconclusive means small, poorly fitted or top-dose-only effect, or effect the other way; inactive means no such curve, though single readings can be large or run the other way. Only a sample is shown.

biological target: Cytochrome P450 2C9 (Homo sapiens) (UniProt P11712); test: Cytochrome panel assay with activity outcomes; conditions: recombinant CYP, pro-luciferin dealkylation, luminescence, p450-cyp2c9; series mostly up to 57.1 µM; activity, negative = inhibition: at the top concentration
Sequence (P11712 whole entry, looked up): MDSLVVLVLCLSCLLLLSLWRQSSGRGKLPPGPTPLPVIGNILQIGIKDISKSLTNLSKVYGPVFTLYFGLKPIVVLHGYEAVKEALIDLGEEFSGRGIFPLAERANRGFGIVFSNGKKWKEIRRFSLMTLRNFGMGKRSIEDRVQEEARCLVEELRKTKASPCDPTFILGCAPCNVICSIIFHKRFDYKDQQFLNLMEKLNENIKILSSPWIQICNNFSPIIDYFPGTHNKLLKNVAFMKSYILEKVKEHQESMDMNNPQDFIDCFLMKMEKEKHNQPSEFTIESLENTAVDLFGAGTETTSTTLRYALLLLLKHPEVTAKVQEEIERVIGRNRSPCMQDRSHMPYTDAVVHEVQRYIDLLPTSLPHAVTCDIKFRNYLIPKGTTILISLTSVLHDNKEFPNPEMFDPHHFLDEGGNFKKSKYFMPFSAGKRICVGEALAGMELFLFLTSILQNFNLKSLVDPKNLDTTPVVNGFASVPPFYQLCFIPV
On the % scale 0 is the no-effect control and ±100 the full control effect.

activity, negative = inhibition, inactive:
COc1ccc(S(=O)(=O)N2CCC(NC(=O)Nc3ccc(C)cc3)CC2)cc1 -17.7%, Cc1cccc(CNc2ccnc(-c3ccc(C(=O)N(C)C)cc3)n2)c1 -11.3% [at 2.29 µM], CCCn1c(=O)c2[nH]c(-c3ccc(OCC(=O)NCCN)cc3)nc2n(CCC)c1=O -17.5%, Cc1cc(C)c(C)c(S(=O)(=O)ON2C(=O)c3ccccc3C2=O)c1C 14%, CO[C@@H]1COC(=O)CC=C[C@@H](C)[C@@H]2C=C[C@H](O)[C@@H](COC(=O)C/C=C\[C@H]1C)O2 10.7% [at 11.4 µM], Cc1ccc(S(=O)(=O)Nc2cc(=O)[nH]c3c2CCC3)cc1 8.32% [at 11.4 µM], CN(C)c1ccc(-c2cncnc2N(C)Cc2ccco2)cc1 -17.3% [at 2.29 µM], Cc1cccc(OCC(=O)NNC(=O)CSc2ncc(C#N)c(N)n2)c1 -30.1%, COCCNc1ccnc(-c2ccccc2C)n1 -5% [at 2.29 µM], O=C(Nc1ccccc1)N1CCCC2(CCN(C(=O)c3cnccn3)CC2)C1 -14.6%, CCC/C=C(\CCC)C(NS(C)(=O)=O)c1ccccc1 (stereo unspecified) -21.6%, COc1cc2c(c(O)c1OC)C(=O)C(OC)CCC2 (stereo unspecified) 18.1%, O=C(CN1CCN(C2CCCCC2)CC1)NCCC1=CCCCC1 3.24%, CS(=O)(=O)Nc1cccc(-c2nc(N3CCNCC3)c3ccccc3n2)c1 -1.92% [at 2.29 µM], COc1ccc(-n2c(=O)cnc3cnc(OC)nc32)cc1 25.6%, CNC(=O)[C@@H]1O[C@@H](n2cnc3c(NCc4ccc(N)cc4)ncnc32)[C@@H](O)[C@H]1O 6.6%, C[N+](C)(C)CCCSc1nc2ccccc2[nH]1 3.61% [at 11.4 µM], COc1ccc(-c2nc3cnc(N(C)C)nc3n(Cc3cccs3)c2=O)cc1 17.4%, O=S(=O)(O)CCCc1cccc2ccccc12 -3.26% [at 11.4 µM], CCCc1nnc(SCC(=O)O)n1/N=C/c1ccc2c(c1)OCO2 -24.4%, COCCNC(=O)C(c1ccc(C)o1)N(CC1CCCO1)C(=O)Cn1nnc2ccccc21 (stereo unspecified) -0.853%, CO/N=C(\C)CCN1CCCCc2nc(C)c(C)cc21 8.57% [at 11.4 µM], Cn1cccc1C(=O)N1CCC2(CC1)CCN(C(c1ccccc1)c1ccccc1)CC2 12.5%, Nc1nc(Nc2ccccc2)nc2c1ncn2[C@@H]1O[C@@H](CO)[C@H](O)[C@@H]1O -3.52%, O=C1c2ccccc2C(=O)N1C[C@]1(C(=O)O)NCCS1(=O)=O -4.49% [at 11.4 µM], CN1CCN(c2ncnc3ccc(-c4ccc(C(=O)N(C)C)cc4)cc23)CC1 17.4% [at 2.29 µM], COc1cccc(-c2nc(NCc3cccnc3)c3ccccc3n2)c1 -29.9% [at 2.29 µM], Clc1ccccc1-c1nc(-n2ccnc2)c2ccccc2n1 -16.4% [at 2.29 µM], N#Cc1ccc(CN2CCC3(CC2)CCN(S(=O)(=O)c2ccccc2)CC3)cc1 -8.31%, CC[C@H]1CC[C@H]2[C@@H]3CC=C4C[C@H](OC(C)=O)[C@@H](N)C[C@@]4(C)[C@H]3CC[C@@]12C 13.7% [at 11.4 µM], Nc1nc(=O)c2[nH]cnc2n1O -5.05% [at 11.4 µM], O=C(O)CCCSc1ccccc1 14.8% [at 11.4 µM], Cc1ccc([C@@]2(C)CC/C(=N/N=C3\CC[C@](C)(c4ccc(C)c(C)c4)c4cc(C)c(C)cc43)c3cc(C)c(C)cc32)cc1C -6.14% [at 11.4 µM], COc1ccc(NC(=O)N2CC3(CCN(C(=O)c4ccco4)CC3)C2)cc1 -17.3%, N#Cc1cccc(-c2nccc(NCc3ccccc3)n2)c1 -19.1% [at 2.29 µM], COCCNc1nc(-c2cccc(NS(C)(=O)=O)c2)nc2ccccc12 2.19% [at 2.29 µM], O=c1c(-c2ccccc2)nc2cnc(N3CCOCC3)nc2n1-c1ccccc1 -26%, Cn1cnc([N+](=O)[O-])c1Sc1nc(N)nc2c1ncn2[C@H]1C[C@H](O)[C@@H](CO)O1 -1.03% [at 11.4 µM], COCCNc1ncnc2ccc(-c3cccc(NS(C)(=O)=O)c3)cc12 16.7% [at 2.29 µM], CN(C)CCOC(=O)[C@@H](c1ccccc1)C1(O)CCCC1 0.789% [at 25.6 µM], O=C(NNc1nc2ccccc2s1)C1CC1 -21.8%, O=C(O)Cc1cc2ccccc2nc1C(=O)O -9.23%, COC(=O)[C@H]1C[C@@H]1[C@H](NC(=O)c1cnccn1)c1ccccc1 -9.04%, CCCC[C@H]1C[C@@H]1[C@@H]1N(P(=O)(c2ccccc2)c2ccccc2)C[C@@](O)(c2ccccc2)CC12CC2 -27.2%, O=C(c1ccncc1)N1CCC2(CCCN(Cc3ccccc3)C2)CC1 -5.36%, Cc1ccc(CCN2CC(C(=O)NCCN3CCCCCC3)CC2=O)cc1 (stereo unspecified) -28.6%, CN1CCN(c2ccnc(-c3ccoc3)n2)CC1 4.59% [at 2.29 µM], CNc1nc(-c2ccccc2C(F)(F)F)nc2ccccc12 19.6% [at 2.29 µM], N=C(C[C@@H](O)COc1ccccc1-c1ccccc1)N1CCCCC1 -27.4%, COc1ccc2[nH]cc(CCNc3cc(-c4cccnc4)ncn3)c2c1 -3.3% [at 2.29 µM], Cc1c(N(C)CS(=O)(=O)O)c(=O)n(-c2ccccc2)n1C -0.666% [at 25.6 µM], Cn1cc(-c2nc3cncnc3n(Cc3ccccc3Cl)c2=O)c2ccccc21 -18.5%, COc1ncc2nc(-c3cn(C)c4ccccc34)c(=O)n(CCC#N)c2n1 7.16%, COc1ccc(N2C(N)=NC(N)=NC2(C)C)cc1 3%, Cc1ccc(S(=O)(=O)Oc2cc(S(=O)(=O)O)cc3cc(S(=O)(=O)O)cc(N)c23)cc1 -5.74% [at 11.4 µM], COc1ccc(C(=O)N2CCC[C@@]3(CCN(Cc4ccccc4)C3)C2)cc1 -7.93%, COc1ccc(C(=O)N2CCC[C@@]3(CCN(Cc4ccc(C#N)cc4)C3)C2)cc1 7.58%, Cc1[nH]c(N)nc(=S)c1CCCNc1ccccc1 -9.42% [at 11.4 µM], CCOC(=O)NNc1nncc2ccccc12 -3.9% [at 25.6 µM], O=C(CSc1nc2ccc([N+](=O)[O-])cc2s1)c1ccc2ccccc2c1 -5.5% [at 11.4 µM], c1cn(-c2ncnc3ccc(-c4ccoc4)cc23)cn1 -25.3% [at 2.29 µM], CN(C)Cc1cc(Cl)c(O)c(CN(C)C)c1 -9.61% [at 11.4 µM]

AC50, inactive:
COc1ccc(-n2c(CNC(=O)c3cc(OC)c(OC)c(OC)c3)n[nH]c2=S)cc1

AC50, active:
O=C(CCNC(=O)Cn1cnc2ccccc2c1=O)NCC1COc2ccccc2O1 (stereo unspecified) 10 µM, CCC(C)C(NC(=O)OCc1ccccc1)C(=O)OCN1C(=O)c2ccccc2C1=O (stereo unspecified) 12.6 µM, CCc1nnc(NS(=O)(=O)c2ccc(N=Cc3c(C)[nH]n(-c4ccc(C)cc4)c3=O)cc2)s1 8.91 µM, COc1ccccc1Cn1nnc2c(=O)[nH]c(C3CCN(C(=O)c4ccc(C)cc4)CC3)nc21 5.62 µM, N=C(N)SCc1nc(-c2ccc(Cl)cc2)no1 3.98 µM, CCC(C)NS(=O)(=O)c1ccc(OCC(=O)Nc2ccc3c(c2)OCCO3)cc1 (stereo unspecified) 3.98 µM, CCC(O)CNc1nc(-n2nc(C)cc2C)nc2sc3c(c12)CC(C)(C)OC3 (stereo unspecified) 14.1 µM, CCS(=O)(=O)N1CCN(c2c(Cl)cccc2[N+](=O)[O-])CC1 11.2 µM, N#C/C(=C/c1cccc(C(F)(F)F)c1)c1nc(CCN2C(=O)c3ccccc3C2=O)cs1 0.178 µM, COc1ccc(C(C(=O)Nc2ccc(F)cc2)N(C(=O)Cn2nnc3ccccc32)C2CC2)cc1 (stereo unspecified) 12.6 µM, Cc1cc(Oc2ccc(-c3ccccc3)cc2)nc(N2CCOCC2)n1 3.98 µM, CN(C)c1ncc2nc(-c3ccccc3)c(=O)n(C3CC3)c2n1 10 µM, CCOC(=O)Nc1ccc(C(=O)Oc2ccccc2)c(O)c1 17.8 µM, C/C(=N\Nc1ccc([N+](=O)[O-])cc1)c1cccc(N)c1 5.62 µM, Cc1ccccc1NS(=O)(=O)c1ccc2[nH]cc(C(=O)NCCCN3CCOCC3)c(=O)c2c1 12.6 µM, CCc1nnc(NC(=O)C2Cc3ccccc3CN2S(=O)(=O)c2ccc(C)cc2)s1 (stereo unspecified) 3.98 µM, FC(F)(F)c1cc(-c2ccco2)nc(NCc2cccs2)n1 3.55 µM, COC(=O)CSC(C(=O)Nc1ccc(C)c(C)c1)c1ccccc1 (stereo unspecified) 1.78 µM, COCCn1c(=O)c(-c2ccccc2)nc2cnc(N(C)C)nc21 20 µM, CCOC(=O)c1cc2c(C)n(-c3ccc(C)cc3)c(C)c2ccc1=O 14.1 µM, CC(C)OC(=O)CN1CCN(C2c3ccccc3-c3ccccc32)CC1 14.1 µM, Cc1ccc(CNC(=O)Cc2csc(Nc3nc(=S)[nH]c4ccccc34)n2)cc1 0.891 µM, C=CCNc1oc(/C=C/c2ccccc2)nc1C#N 4.47 µM, CSc1c(-c2ccccc2)nc2ccc(Cl)cc2c1C(=O)O 0.794 µM, O=C(c1cccc(F)c1)N1CCC2(CCCN(Cc3ccncc3)C2)CC1 0.631 µM, COc1ccc(N2C(=O)NC(NC(=O)c3ccncc3)(C(F)(F)F)C2=O)cc1 (stereo unspecified) 6.31 µM, Cc1ccc(C(=O)NCCNc2ccc(Cl)cc2[N+](=O)[O-])o1 10 µM, CCOC(=O)C(CC)(CC)C(=O)/C=C/c1ccc(Br)cc1 5.01 µM, COc1ccccc1CCn1c(=O)c(-c2cccs2)nc2cncnc21 2.51 µM, O=C(CNC(=O)/C(=C\c1ccccc1)NC(=O)c1ccc(Br)cc1)OCc1ccccc1 3.55 µM, NC(=O)Cn1c(=O)n(Cc2ccco2)c(=O)c2c3c(sc21)CCCCC3 11.2 µM, COc1ccc(N2CC(C(=O)OCC(=O)c3cccc(OC)c3)CC2=O)cc1 (stereo unspecified) 17.8 µM, Cc1cccc(NC(=O)C2(c3ccc([N+](=O)[O-])cc3)CCCC2)c1 20 µM, c1ccc(CSCCc2ccncc2)cc1 0.316 µM, N#Cc1c(NC(=O)C(F)(F)F)sc2c3c(=O)c4ccccc4c(=O)c=3oc3ccccc3c12 0.0501 µM, COc1cc(C(=O)NC(=S)Nc2cccc(-c3cc4ccccc4oc3=O)c2)cc(OC)c1OC 3.55 µM, COC(=O)[C@@]1(Cc2ccccc2)[C@H]2c3cc(C(=O)N4CCCC4)n(Cc4ccccn4)c3C[C@H]2CN1C(=O)c1ccccc1 0.2 µM, CCOc1ccc(N(C(C)C(=O)NC(C)CC)S(C)(=O)=O)cc1 (stereo unspecified) 5.62 µM
